Unmarked numbers belong to inactive results. Where a call stands in place of a potency, no number is given. Calls of active or inactive are those of the source. Calls follow the shape of the dose curve; as a rule, active = well fitted activation curve with a large enough effect in the repeat runs; inconclusive = weak or mixed curves; inactive = flat fitted curve, though single readings scatter.
Experiment: Caspase-3/7 induction in CHO-K1 cells by small molecules, qHTS assay (AID 1346980); also: nearly all actives have a fitted effect of over 15% in size
Settings: CHO-K1 caspase-3/7 induction, Caspase-Glo luminescence, 17 h; series mostly up to 92.4 µM
From the text: National Center for Advancing Translational Sciences [NCATS]
NIH Chemical Genomics Center [NCGC]
U.S. Environmental Protection Agency [EPA]
National Institutes of Environmental Health Sciences [NIEHS]
National Toxicology Program [NTP]
Apoptosis is a process of programmed cell death and plays a central role in the development of multicellular organisms. It is a highly regulated process and induces cell death by activating caspases, which are the members of cysteine aspartic acid-specific protease (caspase) family. Caspases involved in apoptosis are classified by their mechanism of action as initiator caspases (caspase-2, -8, -9 and -10) and executioner caspases (caspase-3, -6, and -7). Inhibition of apoptosis results in number of cancers, autoimmune diseases, inflammatory diseases and viral infection. To identify small molecule compounds that induce apoptosis, a homogeneous, luminescent Caspase-Glo 3/7 assay was used. Wild type CHO-K1 cells were used to screen Tox21 libraries for identifying caspase-3/7 activity inducers.
CHO-K1 cells were dispensed at 1,500 per well in 5uL of culture medium into white solid bottom 1536-well plates (Corning Life Sciences, Corning, NY) using a Multidrop Combi (Thermo Scientific, Waltham, MA) dispenser. The assay plates were incubated at 37 C and 5% CO2 for 5hr, and then 23nL of compounds dissolved in DMSO and positive control were transferred using a Pintool station (Wako, San Diego, CA). The assay plates were incubated at 37C and 5% CO2 for 17hr. For caspase-3/7 activity read, 4uL of Caspase-Glo 3/7 reagent (Promega Corporation, Madison, WI) was added to each well of the assay plates using Flying Reagent Dispenser (FRD, Aurora Discovery, San Diego, CA) and incubated the assay plates at room temperature for 30min. The luminescence signal was quantified using a ViewLux plate reader (Perkin Elmer, Shelton, CT).
Potency is read from the fitted curve at half-maximal effect.

Q: For CC#C[C@]1(O)CC[C@H]2[C@@H]3C[C@H](C)C4=CC(=O)CC[C@]4(C)[C@H]3CC[C@@]21C, which Potency is on record?
A: Its Potency is “inactive”.

Q: For CC(C)NCC(O)c1ccccc1Cl (stereo not given), which Potency is on record?
A: The Potency was “inactive”.

Q: Which Potency does the source give for O=[N+]([O-])c1cccc2cccc([N+](=O)[O-])c12 here?
A: Its Potency is “inactive”.

Q: For CC(C)(C)c1ccc(OP(=O)(Oc2ccccc2)Oc2ccccc2)cc1, which Potency is on record?
A: Its Potency is “inactive”.

Q: For [C-]1=CC=CC1.[Cl][Zr+2][Cl].c1cc[cH-]c1, which Potency is on record?
A: Its Potency is “inactive”.

Q: For CO/N=C(\C(=O)OC)c1ccccc1CO/N=C(\C)c1cccc(C(F)(F)F)c1, which Potency is on record?
A: The Potency was “inactive”.

Q: Which Potency does the source give for Nc1nc(N)c(N)c(N)n1 here?
A: Its Potency is “inactive”.

Q: With CNC(=O)O/N=C(\C)C(C)S(C)(=O)=O (stereo not given) as the compound, how does the Potency read?
A: Its Potency is “inactive”.

Q: With N#CC(C#N)=NNc1cccc(Cl)c1 as the compound, how does the Potency read?
A: The Potency was “inactive”.

Q: Which Potency does the source give for CCCCn1cc[n+](C)c1 (tested in a mixture with another compound) here?
A: Its Potency is “inactive”.

Q: Which Potency does the source give for CN1[C@@H]2CC[C@H]1CC(O)C2 (stereo not given in full) here?
A: The Potency was “inactive”.

Q: For CC(C)N(C(=O)SC/C(Cl)=C/Cl)C(C)C, which Potency is on record?
A: The Potency was “inactive”.

Q: With Oc1ccc2[nH]cc(CCCCN3CC=C(c4ccccc4)CC3)c2c1 as the compound, how does the Potency read?
A: Its Potency is “inactive”.

Q: For O=NN(CCO)CCO, which Potency is on record?
A: Its Potency is “inactive”.

Q: With COC(=O)N(OC)c1ccccc1COc1ccn(-c2ccc(Cl)cc2)n1 as the compound, how does the Potency read?
A: The Potency was “inactive”.

Q: For Nc1ccc(Cl)cc1C(=O)c1ccccc1F, which Potency is on record?
A: Its Potency is “inactive”.

Q: With CCCCCCCc1ccc(O)cc1 as the compound, how does the Potency read?
A: Its Potency is “inactive”.

Q: Which Potency does the source give for CSSC here?
A: The Potency was “inactive”.

Q: With CC(C)C(Nc1ccc(C(F)(F)F)cc1Cl)C(=O)OC(C#N)c1cccc(Oc2ccccc2)c1 (stereo not given) as the compound, how does the Potency read?
A: Its Potency is “inactive”.

Q: For C[C@H]1[C@H](c2ccc(Cl)cc2)SC(=O)N1C(=O)NC1CCCCC1, which Potency is on record?
A: Its Potency is “inactive”.

Q: Which Potency does the source give for CN(C)C(=S)SSC(=S)N(C)C here?
A: The Potency was “inactive”.

Q: With Cc1c([N+](=O)[O-])cc2c(c1[N+](=O)[O-])C(C)(C)CC2(C)C as the compound, how does the Potency read?
A: Its Potency is “inactive”.

Q: For COP(=S)(NC(C)C)Oc1ccc(C)cc1[N+](=O)[O-] (stereo not given), which Potency is on record?
A: Its Potency is “inactive”.

Q: For C[C@]12Cc3cn[nH]c3C[C@@H]1CC[C@@H]1[C@@H]2CC[C@@]2(C)[C@H]1CC[C@]2(C)O, which Potency is on record?
A: Its Potency is “inactive”.

Q: For C=CC(=O)[O][Sn]([CH2]CCC)([CH2]CCC)[CH2]CCC, which Potency is on record?
A: The Potency was 1220 nM (active).

Q: With O=c1[nH]c(Cl)c(Cl)cc1Cl as the compound, how does the Potency read?
A: Its Potency is “inactive”.

Q: Which Potency does the source give for O=S(=O)(NS(=O)(=O)C(F)(F)F)C(F)(F)F here?
A: Its Potency is “inactive”.

Q: For COc1ccc2[nH]cc(CCN(C(C)C)C(C)C)c2c1, which Potency is on record?
A: The Potency was “inactive”.

Q: With CCN(CC)Cc1nccn1-c1ccc([N+](=O)[O-])cc1C(=O)c1ccccc1Cl as the compound, how does the Potency read?
A: The Potency was “inactive”.

Q: Which Potency does the source give for CCOP(=S)(OCC)Oc1cc(C)nc(N(CC)CC)n1 here?
A: The Potency was “inactive”.

Q: For CN=C=O, which Potency is on record?
A: The Potency was “inactive”.

Q: With CCC(C)Nc1c([N+](=O)[O-])cc(C(C)(C)C)cc1[N+](=O)[O-] (stereo not given) as the compound, how does the Potency read?
A: The Potency was “inactive”.

Q: Which Potency does the source give for COc1ccc2c(c1OC)C(=O)O[C@@H]2[C@H]1c2cc3c(cc2CCN1C)OCO3 here?
A: Its Potency is “inactive”.

Q: Which Potency does the source give for c1ccc2nc(N3CCNCC3)ccc2c1 here?
A: Its Potency is “inactive”.

Q: For Nc1ccccc1-c1ccccc1, which Potency is on record?
A: Its Potency is “inactive”.

Q: For CNC(C)(C)Cc1ccccc1, which Potency is on record?
A: The Potency was “inactive”.

Q: With CC1(C)C(C=C(Cl)Cl)C1C(=O)OC(C#N)c1ccc(F)c(Oc2ccccc2)c1 (stereo not given) as the compound, how does the Potency read?
A: The Potency was “inactive”.

Q: Which Potency does the source give for N#CSCc1ccccc1 here?
A: Its Potency is “inactive”.

Q: Which caspase-3/7 activation does the source give for CC(=O)[O-].CC(=O)[O-].CC(=O)[O-].[Sb+3] here?
A: Its caspase-3/7 activation is -0.0038% [at 3.27 µM].

Q: Which Potency does the source give for CNC(=O)CSP(=O)(OC)OC here?
A: Its Potency is “inactive”.

Reference: PubChem BioAssay (Tox21)
